{"source": "the supplement of paper PMC9135407", "system": "primary human hepatic stellate cells (donor 1)", "experiment": "scaled lipid accumulation score (0 = DMSO-like, 1 = nortriptyline-like); higher = stronger HSC inactivation (lipid re-accumulation), active = hit call of the paper", "details": "48 h", "key": {"[1]": {"details": "library stock concentration: 1 mM"}, "[2]": {"details": "library stock concentration: 3.33 mM"}, "[3]": {"details": "library stock concentration: 10 mM"}, "[4]": {"details": "library stock concentration: 80 uM"}, "[5]": {"details": "library stock concentration: 400 uM"}, "[6]": {"details": "library stock concentration: 2 mM"}}, "note": "“And” between values parts separate entries of the source, which are not always exact repeats. Identical values can stand only once. Counter-ions that a name gives are not always drawn. Hit rate of the full screen: of about 5,800 compounds, about 620 (11%) showed activity. Shown is part of a subset that was picked to be rich in actives. A number with no mark means an inactive call.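 Rule for the calls: active = score above a cut-off or among the top three wells of a plate; in these data no inactive exceeds 0.85.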"}
{"compound": "CCCC[C@H](CCC(=O)O)NC(=O)CCCCCCc1ccccc1", "values": [{"measurement": "scaled lipid accumulation score", "setting": "[1]", "value": "≤ 0"}]}
{"compound": "CCCCCCCCCCCCCCCC(=O)OCC(COP(=O)(O)O)OC(=O)CCCCCCCCCCCCCCC", "note": "(configuration not stated) [Dipalmitoylphosphatidic acid]", "values": [{"measurement": "scaled lipid accumulation score", "setting": "[1]", "value": "≤ -0.021"}]}
{"compound": "CC1(C)CCC(c2ccc(Cl)cc2)=C(CN2CCN(c3ccc(C(=O)NS(=O)(=O)c4ccc(N[C@H](CCN5CCOCC5)CSc5ccccc5)c(S(=O)(=O)C(F)(F)F)c4)cc3)CC2)C1", "note": "[ABT-263 (Navitoclax)]", "values": [{"measurement": "scaled lipid accumulation score", "setting": "[2]", "value": 0.024}, {"measurement": "scaled lipid accumulation score", "setting": "[3]", "value": 0.048}]}
{"compound": "Cc1cnc(Nc2ccc(F)cc2Cl)nc1-c1c[nH]c(C(=O)N[C@H](CO)c2cccc(Cl)c2)c1", "values": [{"measurement": "scaled lipid accumulation score", "setting": "[4]", "value": "≤ -0.001"}, {"measurement": "scaled lipid accumulation score", "setting": "[5]", "value": "≤ -0.001"}, {"measurement": "scaled lipid accumulation score", "setting": "[6]", "value": "≤ -0.001"}, {"measurement": "scaled lipid accumulation score", "setting": "[3]", "value": "≤ -0.001"}]}
{"compound": "CC(C)c1cc(-c2n[nH]c(=O)n2-c2ccc3c(ccn3C)c2)c(O)cc1O", "note": "[Ganetespib (STA-9090)]", "values": [{"measurement": "scaled lipid accumulation score", "setting": "[2]", "value": 0.691}, {"measurement": "scaled lipid accumulation score", "setting": "[3]", "value": 0.649}]}
{"compound": "CC(C)c1cc(-c2n[nH]c(=O)n2-c2ccc3c(ccn3C)c2)c(O)cc1O", "note": "[Ganetespib] [listing 1 of 2 here]", "values": [{"measurement": "scaled lipid accumulation score", "setting": "[4]", "value": 0.602}, {"measurement": "scaled lipid accumulation score", "setting": "[5]", "value": 0.802}]}
{"compound": "Cc1cc(NC(=O)Nc2ccc3c(ccn3C)c2)sn1", "values": [{"measurement": "scaled lipid accumulation score", "setting": "[3]", "value": 0.129}]}
{"compound": "CC(C)c1cc(-c2n[nH]c(=O)n2-c2ccc3c(ccn3C)c2)c(O)cc1O", "note": "[Ganetespib] [listing 2 of 2 here]", "values": [{"measurement": "scaled lipid accumulation score", "setting": "[6]", "value": "0.915 (active)"}, {"measurement": "scaled lipid accumulation score", "setting": "[3]", "value": "0.885 (active)"}]}
{"compound": "CCCCCCCCCCCCCCP(=O)(O)O", "note": "[Tetradecyl Phosphonate]", "values": [{"measurement": "scaled lipid accumulation score", "setting": "[1]", "value": "≤ 0"}]}
{"compound": "CN(C)C(=O)[C@H](O)[C@H](Cc1ccccc1)NC(=O)c1cc2cc(Cl)ccc2[nH]1", "values": [{"measurement": "scaled lipid accumulation score", "setting": "[2]", "value": 0.007}, {"measurement": "scaled lipid accumulation score", "setting": "[3]", "value": "≤ 0 and 0.127"}]}
{"compound": "COc1ccccc1C1(O)CCN(CCCn2c3ccccc3c3ccccc32)CC1", "note": "[NNC 05-2090 hydrochloride]", "values": [{"measurement": "scaled lipid accumulation score", "setting": "[3]", "value": 0.491}]}
{"compound": "O=c1[nH]c2ccccc2n1CCCN1CCN(C(c2ccccc2)c2ccccc2)CC1", "note": "[Oxatomide]", "values": [{"measurement": "scaled lipid accumulation score", "setting": "library stock concentration: 4.7 mM", "value": 0.191}]}
{"compound": "C[C@@H]1CN(CCCn2c3ccccc3c3ccccc32)C[C@H](C)N1.Cl.Cl", "note": "[Rimcazole dihydrochloride]", "values": [{"measurement": "scaled lipid accumulation score", "setting": "[3]", "value": "1.34 (active)"}]}
{"compound": "Cc1ccc2c(=O)c3ccccc3n(CCCN)c2c1C", "values": [{"measurement": "scaled lipid accumulation score", "setting": "[3]", "value": 0.501}]}
{"compound": "CCCCCCCCNC(=O)Cc1c(C)n(C(=O)c2ccc(Cl)cc2)c2ccc(OC)cc12", "note": "[Indomethacin N-octyl amide]", "values": [{"measurement": "scaled lipid accumulation score", "setting": "[1]", "value": "≤ 0"}]}
{"compound": "O=C(O)/C=C/CCCCCCCCC(=O)O", "note": "[Traumatic Acid]", "values": [{"measurement": "scaled lipid accumulation score", "setting": "[1]", "value": "≤ 0"}]}
{"compound": "O=C1Nc2ccc(I)cc2C1=Cc1cc(Br)c(O)c(Br)c1", "values": [{"measurement": "scaled lipid accumulation score", "setting": "[2]", "value": "≤ 0"}, {"measurement": "scaled lipid accumulation score", "setting": "[3]", "value": 0.083}]}
{"compound": "CCCCCCCC(=O)CC[C@@H]1[C@@H](C/C=C\\CCCC(=O)O)[C@@H](O)C[C@H]1O", "note": "[Unoprostone]", "values": [{"measurement": "scaled lipid accumulation score", "setting": "[1]", "value": "≤ 0"}]}
{"compound": "O=C(O)CCC/C=C\\C[C@@H]1[C@@H](/C=C/C(=O)COc2cccc(C(F)(F)F)c2)[C@H](O)C[C@@H]1O", "note": "[15-keto Fluprostenol]", "values": [{"measurement": "scaled lipid accumulation score", "setting": "[1]", "value": "≤ 0"}]}
{"compound": "COc1ccc(-n2nc(C(N)=O)c3c2C(=O)N(c2ccc(N4CCCCC4=O)cc2)CC3)cc1", "note": "[Apixaban]", "values": [{"measurement": "scaled lipid accumulation score", "setting": "[2]", "value": "≤ 0"}, {"measurement": "scaled lipid accumulation score", "setting": "[3]", "value": "≤ 0"}]}
{"compound": "O=c1onc2cnc3ccccc3n12", "values": [{"measurement": "scaled lipid accumulation score", "setting": "[3]", "value": "1.01 (active)"}]}
{"compound": "CC(C)CCC[C@@H](C)[C@H]1CC[C@H]2[C@@H]3CC(=O)[C@@]4(O)C[C@@H](O)CC[C@]4(C)[C@H]3CC[C@]12C", "note": "[5.alpha.-hydroxy-6-keto Cholesterol]", "values": [{"measurement": "scaled lipid accumulation score", "setting": "[1]", "value": "≤ 0"}]}
{"compound": "O=C(O)c1ccccc1", "note": "[Benzoic acid]", "values": [{"measurement": "scaled lipid accumulation score", "setting": "library stock concentration: 16.4 mM", "value": "≤ 0"}]}
{"compound": "O=c1c(-c2ccccc2)c1-c1ccccc1", "note": "[diphenylcyclopropenone]", "values": [{"measurement": "scaled lipid accumulation score", "setting": "[3]", "value": "1.25 (active)"}]}
{"compound": "O=C(O)c1ccccc1", "note": "[Benzoic Acid]", "values": [{"measurement": "scaled lipid accumulation score", "setting": "[2]", "value": "≤ 0"}, {"measurement": "scaled lipid accumulation score", "setting": "[3]", "value": 0.005}]}
{"compound": "O=c1c2ccccc2oc2ccccc12", "note": "[Xanthone]", "values": [{"measurement": "scaled lipid accumulation score", "setting": "[2]", "value": "≤ 0"}, {"measurement": "scaled lipid accumulation score", "setting": "[3]", "value": "≤ 0"}]}
{"compound": "Cc1ccccc1N1CCN(S(=O)(=O)C[C@]23CC[C@H](C[C@@H]2NC(=O)[C@@H](N)CCS(C)(=O)=O)C3(C)C)CC1", "note": "[L-368,899 hydrochloride]", "values": [{"measurement": "scaled lipid accumulation score", "setting": "[3]", "value": 0.107}]}
{"compound": "O=P(O)(O)OC1[C@H](OP(=O)(O)O)[C@H](O)C(O)[C@H](O)[C@H]1OP(=O)(O)O", "note": "(stereo partly drawn) [D-myo-Inositol-1,2,6-triphosphate (sodium salt)]", "values": [{"measurement": "scaled lipid accumulation score", "setting": "[1]", "value": 0.004}]}
{"compound": "CCNC(=O)c1[nH]nc(-c2cc(Cl)c(O)cc2O)c1-c1ccc(OC)cc1", "values": [{"measurement": "scaled lipid accumulation score", "setting": "[2]", "value": 0.6}]}
{"compound": "CCNC(=O)C1=C(c2ccc(OC)cc2)C(=C2C=C(Cl)C(O)=CC2=O)NN1", "values": [{"measurement": "scaled lipid accumulation score", "setting": "[3]", "value": "0.897 (active)"}]}
{"compound": "N=C(N)SCCC[C@H](N)C(=O)O", "note": "[Thioarginine (hydrobromide)]", "values": [{"measurement": "scaled lipid accumulation score", "setting": "[1]", "value": "≤ 0"}]}
{"compound": "NCC(O)CC(=O)O", "note": "(configuration not stated) [Aminohydroxybutyric acid]", "values": [{"measurement": "scaled lipid accumulation score", "setting": "[3]", "value": 0.017}]}
{"compound": "CN1CCN(c2ccc(OC(F)(F)F)c(Nc3ncc4c(n3)-c3c(c(C(N)=O)nn3CCO)CC4)c2)CC1", "note": "[listing 1 of 2 here]", "values": [{"measurement": "scaled lipid accumulation score", "setting": "[3]", "value": "0.879 (active)"}]}
{"compound": "CN1CCN(c2ccc(OC(F)(F)F)c(Nc3ncc4c(n3)-c3c(c(C(N)=O)nn3CCO)CC4)c2)CC1", "note": "[listing 2 of 2 here]", "values": [{"measurement": "scaled lipid accumulation score", "setting": "[4]", "value": "≤ 0"}, {"measurement": "scaled lipid accumulation score", "setting": "[5]", "value": "≤ 0"}, {"measurement": "scaled lipid accumulation score", "setting": "[6]", "value": 0.15}, {"measurement": "scaled lipid accumulation score", "setting": "[2]", "value": "≤ -0.009"}, {"measurement": "scaled lipid accumulation score", "setting": "[3]", "value": 0.668}]}
{"compound": "CNC(=O)c1nn(C)c2c1C(C)(C)Cc1cnc(Nc3ccc(N4CCN(C)CC4)cc3)nc1-2", "values": [{"measurement": "scaled lipid accumulation score", "setting": "[2]", "value": 0.148}, {"measurement": "scaled lipid accumulation score", "setting": "[3]", "value": "≤ 0"}]}
{"compound": "COc1cc(Br)c(S(=O)(=O)Nc2ccc(Cl)c(O[C@@H]3CCN(C)C3)c2)cc1OC", "values": [{"measurement": "scaled lipid accumulation score", "setting": "[3]", "value": 0.116}]}
{"compound": "COc1cc2c(cc1OC)[C@@H]1C(=O)c3ccc4c(c3O[C@@H]1CO2)C=CC(C)(C)O4", "note": "[Deguelin(-)]", "values": [{"measurement": "scaled lipid accumulation score", "setting": "[3]", "value": "≤ 0"}]}
{"compound": "CCCCCCCCCCCCC/C=C/[C@@H](O)[C@H](CO)NC(=O)CCCCCCC", "note": "[C-8 Ceramide]", "values": [{"measurement": "scaled lipid accumulation score", "setting": "[1]", "value": "≤ 0"}]}
{"compound": "CCCCCCCCCCCCC/C=C/[C@@H](O)[C@H](CO)NC(=O)CCCCCCC", "note": "[C8 Ceramide]", "values": [{"measurement": "scaled lipid accumulation score", "setting": "[1]", "value": "≤ -0.021"}]}
{"compound": "CCOC(=O)[C@@H](C)Oc1cccc2c(=O)n(CC(=O)Nc3ccc4c(c3)OCCO4)ccc12", "values": [{"measurement": "scaled lipid accumulation score", "setting": "[3]", "value": 0.249}]}
{"compound": "O=C(NCCCNc1nc(Nc2cccc(CN3CCOCC3)c2)ncc1C1CC1)C1CCC1", "values": [{"measurement": "scaled lipid accumulation score", "setting": "[4]", "value": "≤ 0"}, {"measurement": "scaled lipid accumulation score", "setting": "[5]", "value": 0.064}, {"measurement": "scaled lipid accumulation score", "setting": "[6]", "value": 0.072}, {"measurement": "scaled lipid accumulation score", "setting": "[3]", "value": 0.406}]}
{"compound": "CN(C)CCCNC(=O)[C@@H]1C[C@H](CN2CCOCC2)CN(Cc2ccc3ccccc3c2)C1", "values": [{"measurement": "scaled lipid accumulation score", "setting": "[3]", "value": "0.993 (active)"}]}
